# Shown are actives, neighbours in structure and some others; about 4.1% of the full set was active somewhere.
# UHRF1 binding = blocks human UHRF1 binding to methylated DNA; hit rate 0.75% among 370,000; inhibition, % at 4.4 µM; Q96T88; UHRF1 binding to methylated oligo, TR-FRET; in the data active = inhibition above about 21%;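 also: UHRF1 SRA domain binding a hemimethylated CpG hairpin DNA probe; 0% = median of test compound wells and 100% = reference inhibitor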
# LEDGF integ inh = blocks HIV-1 LEDGF/p75-dependent DNA integration; hit rate 0.64% among 370,000; inhibition, % at 3.7 µM; AID 743269; TR-FRET IN-LEDGF/p75 DNA integration, Eu/Cy5;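 active = inhibition above the screen-wide mean plus 3 SD, cut at about 13% in these data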;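 also: signal is the Cy5 over europium emission ratio at 671 and 618 nm; 0% = plate median of compound wells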
# ABHD5 PLIN5 PPI = inhibitors of human ABHD5-perilipin-5 interaction; Q00G26+Q8WTS1; AID 602281; inhibition, % at 4 µM; hit rate 0.78% among 360,000; Split G. princeps luciferase complementation, luminescence, 4 h;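 active = inhibition above the mean inhibition across every tested compound plus 3 SD, cut at about 22% in these data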;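 also: 0% = DMSO only wells and the 100% control is not disclosed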
# MBD2 inh = blocks human MBD2 binding to methylated DNA | TR-FRET, MBD2 binding to methylated oligonucleotide | Q9UBB5 | inhibition, % at 4.4 µM | AID 686964 | hit rate 0.31% among 370,000; in the data active = inhibition above about 13%
# rCAG RNA binder = binds r(CAG) RNA repeats; r(CAG) RNA repeat, TO-PRO-1 dye displacement fluorescence; inhibition, % at 3 µM; hit rate 1.3% among 370,000; AID 651821;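 active = inhibition above the plate cutoff, the mean of all test compounds on that plate plus 3 SD, cut at about 35% in these data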;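 also: 0% = DMSO alone and 100% = 100 µM mitoxantrone as full dye displacement; higher means more dye released from RNA so lower well fluorescence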
# PRMT1 FP inh = inhibitors of human PRMT1 | recombinant PRMT1, activity-based probe fluorescence polarization | inhibition, % at 2.79 µM | hit rate 1.3% among 370,000;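 active = inhibition above about 21% made by adding two undisclosed values, limit read from the data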
# ABHD5 PLIN5 conf = confirmation of human ABHD5-PLIN5 interaction inhibitors; inhibition, % at 4 µM; AID 651612; biochemical ABHD5-PLIN5 interaction, luminescence; hit rate 67% among 2,200; shares compounds with ABHD5 PLIN5 PPI; in the data active = inhibition above about 23%;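 also: 0% = DMSO vehicle wells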
# HNF4 split-luc = active in HNF4 split-luciferase counter-screen for ABHD5-PLIN5 inhibitors. shares compounds with ABHD5 PLIN5 PPI. HNF4 dimerization, luminescence, biochemical. inhibition, % at 4 µM. hit rate 77% among 2,200. AID 651674;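 active = mean inhibition across replicate wells exceeding the computed hit threshold, cut at about 13% in these data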;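 also: light from luciferase halves that rejoin when HNF4 fusion proteins dimerize; 0% = DMSO only wells and the 100% control is not given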
# Target sequence (P41235 whole entry, looked up, the tested form may be a part): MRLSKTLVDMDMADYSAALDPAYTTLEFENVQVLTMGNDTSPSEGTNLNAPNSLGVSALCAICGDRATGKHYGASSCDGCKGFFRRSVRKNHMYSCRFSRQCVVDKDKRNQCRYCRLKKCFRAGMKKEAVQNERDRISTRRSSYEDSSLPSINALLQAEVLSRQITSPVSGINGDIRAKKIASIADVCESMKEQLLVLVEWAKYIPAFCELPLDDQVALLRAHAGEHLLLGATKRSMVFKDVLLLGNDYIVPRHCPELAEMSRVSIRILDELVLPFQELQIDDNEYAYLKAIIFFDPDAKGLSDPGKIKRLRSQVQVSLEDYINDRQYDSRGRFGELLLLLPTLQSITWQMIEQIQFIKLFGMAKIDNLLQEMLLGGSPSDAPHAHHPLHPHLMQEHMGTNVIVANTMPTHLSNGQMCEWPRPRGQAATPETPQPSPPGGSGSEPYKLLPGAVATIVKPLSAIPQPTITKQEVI
# * marks the source's active call; other numbers are inactive results; · = no result given.
SMILES,UHRF1 binding,LEDGF integ inh,ABHD5 PLIN5 PPI,MBD2 inh,rCAG RNA binder,PRMT1 FP inh,ABHD5 PLIN5 conf,HNF4 split-luc
CC(C)(C)NC(=O)C(c1cc2ccccc2o1)n1c(=O)c(-c2ccco2)nc2ccccc21 (configuration not stated),-7,0,79*,-3,30,23*,84*,16*
C[C@@H]1CN([C@H](C)CO)C(=O)c2cc(NC(=O)Nc3ccccc3)ccc2O[C@@H](C)CCCCO[C@H]1CN(C)S(C)(=O)=O,3,1,·,-1,6,2,·,·
Cc1ccc(-c2nc3ccc(Br)cn3c2Cc2cccc(Cl)c2)cc1,3,1,-7,2,26,-3,·,·
COc1ccc(N/C(=C\C(=O)c2ccccc2)c2ccccc2)cc1OC,5,-4,·,3,3,4,·,·
COC(=O)c1cc2c(c3c4cc(F)ccc4n(S(=O)(=O)c4cccc(C)c4)c13)C(=O)N(Cc1ccco1)C2,-2,2,·,-2,26,12,·,·
C[C@H]1COc2cccc(N3CCCC3)c2S(=O)(=O)N1,3,4,·,-9,1,-1,·,·
N#CC(C#N)=Cc1ccc(-c2ccc(S(=O)(=O)N=C(N)N)cc2)o1,16,1,28*,10,11,-3,41*,35*
Cc1cccc(-n2cnc3c(c2=O)c2nc4ccccc4nc2n3Cc2ccco2)c1,0,-1,30*,-4,6,21*,47*,70*
COC(=O)[C@]12C[C@H](CC(=O)NCc3ccc(C)o3)C(=O)N(Cc3ccc4c(c3)OCO4)C1=C[C@H](COCc1ccccc1)O[C@@H]2C,3,1,·,-2,6,-2,·,·
CN(C)S(=O)(=O)n1cc(/C=C(\NC(=O)c2ccccc2Cl)C(=O)N2CCCC2)c2ccccc21,-3,0,-3,1,-1,0,·,·
CC[C@]1(c2ccc(C)cc2)C(=O)N(C(=O)OC(C)C)N1C(=O)OC(C)C,0,-2,·,-8,-2,1,·,·
CCN(CC)CCc1nc(-c2ccccc2)no1,2,7,56*,-1,5,-3,84*,43*
CC(=O)CC[C@H]1CC[C@]2(CCCN(C(=O)C3CCCCC3)C2)O1,-1,-2,·,1,1,2,·,·
CCC(=O)OCCCN1CCC2(CCC(c3ccccc3)CC2)C1=O (configuration not stated),-2,-3,·,1,-1,8,·,·
COC(=O)c1cc2c(c3c4cc(F)ccc4n(S(=O)(=O)c4ccccc4)c13)C(=O)N(Cc1ccco1)C2,1,1,·,-1,24,11,·,·
CN(C)C1=NCC(CSC(=N)N)S1 (configuration not stated),-2,-4,-7,1,2,25*,·,·
COc1cc(NC(=O)C/C(C)=N/NC(=O)c2cccs2)c(OC)cc1Cl,1,1,36*,1,10,3,8,16*
CCOC(=O)C(C(=O)OCC)C1OC(=O)c2cc3c(cc21)C(=O)OC3C(C(=O)OCC)C(=O)OCC (configuration not stated),1,0,32*,2,-4,0,42*,28*
CCOC(=O)C1=C(C)N=c2s/c(=C/c3ccc(OCC(=O)O)cc3)c(=O)n2C1c1ccc(OC)cc1OC (configuration not stated),2,6,-16,3,20,5,·,·
CC(O)/C=C/c1ccc2ccccc2n1 (configuration not stated),-1,-1,24*,1,0,2,23*,26*
C=CCN(CC=C)C[C@@H]1CSCCS(=O)(=O)N1,-1,0,·,1,3,-1,·,·
COc1ccccc1-c1cc(C(=O)NC2CCN(C)CC2)c2ccc(Cl)c(C)c2n1,10,-1,32*,0,2,4,20,-3
C[C@H]1Cn2cnc(C(=O)N(C)Cc3ccccc3)c2C(=O)N1,-1,2,·,-6,1,1,·,·
Cc1ccc(N2C(=O)c3cccc4c(C(=O)O)ccc(c34)C2=O)cc1,2,-1,·,1,1,2,·,·
CN(C)CCC1(C2=CCCC2)CC/C(=C/c2ccc(Cl)cc2)C1=O (configuration not stated),-1,-3,32*,2,5,4,39*,21*
SMILES,UHRF1 binding,LEDGF integ inh,ABHD5 PLIN5 PPI,MBD2 inh,rCAG RNA binder,PRMT1 FP inh,ABHD5 PLIN5 conf,HNF4 split-luc
CCOC(=O)N1CCN(Cc2c(O)ccc3ccccc23)CC1,-1,0,27*,-1,-5,16,51*,89*
Cc1ccc(-n2c(O)c(C=NC3CCS(=O)(=O)C3)c3ccccc3c2=O)cc1C (configuration not stated),3,-3,-2,3,2,0,·,·
Cc1cccc(C=CC(=O)c2ccccc2)c1,0,3,27*,8,5,2,57*,44*
COc1cc(C(=O)Nc2ccncc2)c([N+](=O)[O-])cc1OC,1,2,-6,1,-1,-1,·,·
CN(C)CCCN(C(=O)c1ccco1)c1nc2ccc(Cl)cc2s1,-7,4,24*,2,3,-1,18,10
Cc1ccc(-n2nc(C)c3c(C)c(CCC(=O)Nc4ccc(CN5CCCC5)cc4)c(C)nc32)cc1,4,-3,29*,0,0,2,12,3
O=C(CSc1nc2sc3c(c2c(=O)n1-c1ccc(Cl)cc1)CCCC3)c1ccccc1Cl,0,-1,·,-1,11,-2,·,·
COc1ccc(-n2c(=O)cc(N3CC(C)OC(C)C3)[nH]c2=O)cc1 (configuration not stated),-1,2,37*,1,-1,3,1,-1
COc1cc(/C=C(/C(=O)c2cccs2)c2nc3ccccc3[nH]2)cc(OC)c1O,-5,-4,60*,-2,10,7,88*,88*
CCOC(=O)c1c(CSC(=N)N)n(-c2ccc(C)cc2)c2cc(Br)c(OC(C)=O)cc12,1,-3,31*,2,12,-1,33*,30*
CCN1C/C(=C/c2ccc(OC)c(O)c2)C(=O)/C(=C/c2ccc(OC)c(O)c2)C1,0,0,42*,0,-1,-1,51*,30*
O=C1/C(=C/c2ccccc2)CN(C(=O)CCN2CCOCC2)C/C1=C\c1ccccc1,-1,-1,99*,6,-1,-1,103*,105*
CCN1Cc2nnn(Cc3ccccc3)c2-c2cc(F)ccc2S1(=O)=O,-3,-2,·,4,1,-2,·,·
